In assay [1] the target is Transcriptional activator Myb (Homo sapiens) (UniProt P10242). Kind of assay: ATG_Myb_CIS: Attagene CIS-FACTORIAL HepG2 Assay for human Myeloblastosis (Myb) Proto-Oncogene Transcription Factor (AID 2282986). The conditions noted are these: HepG2 Attagene CIS-FACTORIAL Myb reporter transcription; actives raise or lower the signal. A digest of the protocol:
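HepG2, transient MRTU transfection (cis-element promoters, endogenous TF activity), 24 h compound exposure. Readout: reporter mRNA via RT-PCR, 6-FAM labeling, HpaI digest, capillary electrophoresis. Gain/loss fit vs DMSO.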

Assay [2] concerns the target Nuclear respiratory factor 1 (Homo sapiens) (UniProt Q16656). Kind of assay: ATG_NRF1_CIS: Attagene CIS-FACTORIAL HepG2 Assay for human Nuclear Respiratory Factor 1 (NRF1) Orphan Gene (AID 2282987). The conditions noted are these: HepG2 NRF1 cis-element reporter, Attagene multiplex; actives raise or lower the signal. An outline of the steps:
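Endogenous NRF1-driven reporter transcription measured in transiently transfected human HepG2 liver cells. Readout: reporter mRNA by RT-PCR and capillary electrophoresis with fluorescence detection, 24 h post-dosing. Gain or loss of signal fitted relative to DMSO baseline.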

Assay [3] in a line: ATG_NFI_CIS: Attagene CIS-FACTORIAL HepG2 Assay for human Nuclear Factor I (NFI) (AID 2282989). The conditions noted are these: HepG2 cis-regulatory reporter, NFI response element transcription; actives raise or lower the signal. An outline of the steps: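 HepG2 cells transiently transfected with cis-element-driven multiplexed reporter transcription units, dosed for 24 h. Reporter mRNA quantified by RT-PCR, fluorescent labelling, HpaI digestion and capillary electrophoresis; bidirectional fit versus DMSO baseline.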

For assay [4], the target named is Myc proto-oncogene protein (Homo sapiens) (UniProt P01106). Kind of assay: ATG_Myc_CIS: Attagene CIS-FACTORIAL HepG2 Assay for human Myelocytomatosis (Myc) Proto-Oncogene Transcription Factor (AID 2282990). Particulars: HepG2, Attagene cis-reporter transcription factor activity; actives raise or lower the signal. A digest of the protocol: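 After 24 h chemical treatment of HepG2 cells carrying multiplexed cis-regulated reporter constructs, reporter transcripts quantified by RT-PCR and capillary electrophoresis of fluorescent fragments. Gain or loss fitted against DMSO baseline.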
Myc proto-oncogene protein (Homo sapiens), sequence (P01106 whole entry, looked up, the tested form may be a part): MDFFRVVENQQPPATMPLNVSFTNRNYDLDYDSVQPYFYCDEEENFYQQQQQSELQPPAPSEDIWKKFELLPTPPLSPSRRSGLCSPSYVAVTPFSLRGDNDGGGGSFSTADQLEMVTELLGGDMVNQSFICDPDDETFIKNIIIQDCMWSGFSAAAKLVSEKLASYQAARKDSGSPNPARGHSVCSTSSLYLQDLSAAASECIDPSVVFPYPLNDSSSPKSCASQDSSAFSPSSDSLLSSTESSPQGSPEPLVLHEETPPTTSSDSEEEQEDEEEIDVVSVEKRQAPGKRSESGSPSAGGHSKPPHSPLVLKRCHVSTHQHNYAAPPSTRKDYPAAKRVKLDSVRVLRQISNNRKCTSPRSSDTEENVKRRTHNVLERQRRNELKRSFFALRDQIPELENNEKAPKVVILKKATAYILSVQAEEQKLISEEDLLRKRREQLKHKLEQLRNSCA

Assay [5] can be described thus: ATG_NF_kB_CIS: Attagene CIS-FACTORIAL HepG2 Assay for human Nuclear Factor Kappa B (NF-kB) (AID 2282991). Particulars: HepG2 Attagene cis-factorial NF-kB reporter mRNA; actives raise or lower the signal. An outline of the steps:
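Read-out: reporter transcript levels quantified by RT-PCR plus capillary electrophoresis of 6-FAM-labelled, HpaI-cut fragments. Transfected HepG2 cells, 24 h compound exposure, endogenous NF-kB-driven cis element; gain or loss scored versus DMSO.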

Assay [6] is described as follows: ATG_NRF2_ARE_CIS: Attagene CIS-FACTORIAL HepG2 Assay for human Nuclear Factor Erythroid 2 Related Factor 2 (NFR2) response to Antioxidant Response Elements (ARE) (AID 2282992). The conditions noted are these: HepG2 Attagene ARE/NRF2 reporter, transcription factor activity; actives raise or lower the signal. An outline of the steps: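 HepG2 cells transiently transfected with multiplexed cis-element reporter constructs, 24 h after chemical dosing; reporter mRNA quantified by RT-PCR, fluorescent primer extension, HpaI digestion and capillary electrophoresis. Bidirectional fit relative to DMSO.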

Assay [7] in a line: ATG_Oct_MLP_CIS: Attagene CIS-FACTORIAL HepG2 Assay for human Octamer-Binding Transcription Factor (Oct) (AID 2282993). The conditions noted are these: HepG2 Attagene cis-factorial Oct reporter, mRNA; actives raise or lower the signal. An outline of the steps:
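HepG2 cells transiently transfected with cis-promoter-driven multiplexed reporter transcription units, dosed for 24 h. Reporter mRNA quantified by RT-PCR, fluorescent labelling, HpaI digestion and capillary electrophoresis; bidirectional fits versus DMSO baseline.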

The target of assay [8] is human Peroxisome Proliferator-activated Receptor alpha (PPARa), PPARA (gene 5465) (UniProt Q07869). Kind of assay: ATG_PPARa_TRANS: Attagene TRANS-FACTORIAL HepG2 Assay for human Peroxisome Proliferator-activated Receptor alpha (PPARa) (AID 2283001; active means hit-call score of the fitted dose curve at least 0.9, where 1 is the maximum). An outline of the steps: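 Reporter transcripts from GAL4-UAS units in transfected HepG2 were quantified 24 h after dosing. Detection used reverse transcription, PCR, fluorescent primer extension and capillary electrophoresis, with DMSO as baseline.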
human Peroxisome Proliferator-activated Receptor alpha (PPARa), PPARA (gene 5465), sequence (Q07869 whole entry, looked up, the tested form may be a part): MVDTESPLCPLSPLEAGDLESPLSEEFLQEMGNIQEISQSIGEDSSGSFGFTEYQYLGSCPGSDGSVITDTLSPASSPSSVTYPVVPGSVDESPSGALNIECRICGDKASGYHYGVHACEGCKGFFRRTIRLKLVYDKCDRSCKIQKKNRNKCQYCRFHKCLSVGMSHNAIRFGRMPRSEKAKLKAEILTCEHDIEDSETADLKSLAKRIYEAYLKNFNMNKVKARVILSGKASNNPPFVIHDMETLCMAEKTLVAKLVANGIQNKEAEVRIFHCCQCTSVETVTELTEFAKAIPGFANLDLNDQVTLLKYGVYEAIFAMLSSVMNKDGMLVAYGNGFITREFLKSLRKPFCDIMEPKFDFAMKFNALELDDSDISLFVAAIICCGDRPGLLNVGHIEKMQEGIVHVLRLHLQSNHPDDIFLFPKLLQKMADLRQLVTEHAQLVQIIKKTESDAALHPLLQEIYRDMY

Assay [9] concerns the target human Retinoic Acid Receptor beta (RARb), RARB (gene 5915) (UniProt P10826). Kind of assay: ATG_RARb_TRANS: Attagene TRANS-FACTORIAL HepG2 Assay for human Retinoic Acid Receptor beta (AID 2283004; active means hit-call score of the fitted dose curve at least 0.9, where 1 is the maximum). An outline of the steps:
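HepG2 cells transiently transfected with multiplexed GAL4-UAS reporter units expressing chimeric NR–Gal4 fusions; 24 h compound exposure. Reporter mRNA quantified by RT-PCR, 6-FAM labelling, HpaI digestion and capillary electrophoresis; gain-of-signal fitted against DMSO baseline.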

Assay [10] concerns the target Retinoic acid receptor alpha (Homo sapiens) (UniProt P10276). Kind of assay: ATG_RARa_TRANS: Attagene TRANS-FACTORIAL HepG2 Assay for human Retinoic Acid Receptor alpha (RARa) (AID 2283005; active means hit-call score of the fitted dose curve at least 0.9, where 1 is the maximum). A digest of the protocol: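 Reporter transcripts, measured by RT-PCR with fluorescent labeling and capillary electrophoresis after 24 h dosing, reflect activity of an exogenous human RARa–GAL4 fusion in transiently transfected HepG2. Fitted for increase relative to DMSO.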

Assay [11] has as its target Nuclear receptor subfamily 1 group I member 2 (Homo sapiens) (UniProt O75469). Kind of assay: ATG_PXR_TRANS: Attagene TRANS-FACTORIAL HepG2 Assay for human Pregnane X Receptor (PXR) (AID 2283008; active means hit-call score of the fitted dose curve at least 0.9, where 1 is the maximum). A digest of the protocol: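 HepG2 cells transiently transfected with GAL4-UAS reporter units and PXR-Gal4 chimera, exposed 24 h. Reporter mRNA quantified by RT-PCR, fluorescent labelling, HpaI digestion and capillary electrophoresis; gain of signal vs DMSO.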

In assay [12] the target is Cellular tumor antigen p53 (Homo sapiens) (UniProt P04637). Kind of assay: ATG_p53_CIS: Attagene CIS-FACTORIAL HepG2 Assay for human p53 Transcription Factor (AID 2282994). Particulars: HepG2 p53 cis-element reporter, Attagene mRNA; actives raise or lower the signal. A digest of the protocol: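 HepG2 cells transiently transfected with cis-regulated multiple reporter transcription units, dosed 24 h. Reporter mRNA measured by RT-PCR, 6-FAM primer extension, HpaI digestion and capillary electrophoresis; bidirectional fit relative to DMSO.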
Cellular tumor antigen p53 (Homo sapiens), sequence (P04637 whole entry, looked up): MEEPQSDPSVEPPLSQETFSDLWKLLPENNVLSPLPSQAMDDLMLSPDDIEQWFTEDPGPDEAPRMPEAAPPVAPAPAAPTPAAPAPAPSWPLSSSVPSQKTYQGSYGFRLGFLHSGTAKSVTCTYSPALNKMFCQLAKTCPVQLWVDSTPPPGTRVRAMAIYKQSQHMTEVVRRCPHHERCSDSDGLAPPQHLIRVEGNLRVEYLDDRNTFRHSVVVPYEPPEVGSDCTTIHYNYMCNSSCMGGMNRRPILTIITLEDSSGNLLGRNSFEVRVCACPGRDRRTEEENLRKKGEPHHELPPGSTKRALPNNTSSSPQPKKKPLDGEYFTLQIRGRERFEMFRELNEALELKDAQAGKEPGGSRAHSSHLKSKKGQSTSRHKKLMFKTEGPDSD

Assay [13] in a line: BSK_3C_TissueFactor: BioMAP Diversity Plus: 3C Assay for Tissue Factor Biomarker Activity (AID 2282997). Particulars: BioMAP 3C HUVEC, tissue factor biomarker readout; actives raise or lower the signal. An outline of the steps: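 Primary human umbilical vein endothelial cells in the 3C system were exposed to test chemical for 24 h, then Tissue Factor measured by ELISA. Activity was fitted bidirectionally against DMSO as negative control and baseline.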

Assay [14] can be described thus: BSK_3C_uPAR: BioMAP Diversity Plus: 3C Assay for Urokinase-type plasminogen activator receptor (uPAR) Biomarker Activity (AID 2282998). Particulars: BioMAP 3C HUVEC, uPAR biomarker ELISA; actives raise or lower the signal. An outline of the steps: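 Human umbilical vein endothelial primary cells were exposed to test chemical for 24 h. Cell-surface uPAR was then quantified by ELISA, and responses were fitted bidirectionally against DMSO as negative control and baseline.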
Background: ELISA stands for enzyme-linked immunosorbent assay.

A short description of assay [15]: BSK_3C_VCAM1: BioMAP Diversity Plus: 3C Assay for Vascular cell adhesion molecule 1 (VCAM1) Biomarker Activity (AID 2282999). The conditions noted are these: BioMAP 3C HUVEC, VCAM1 ELISA, cytokine-stimulated; actives raise or lower the signal. An outline of the steps: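 Endothelial cells from human umbilical vein are treated with test chemical. At 24 h, VCAM-1 is measured by ELISA, and responses in either direction are fitted relative to DMSO.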

Assay [16] in a line: BSK_4H_Eotaxin3: BioMAP Diversity Plus: 4H Assay for Eotaxin 3 Biomarker Activity (AID 2283000).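 On outcome: CCL26 protein level quantified by ELISA in parallel with SRB cytotoxicity check.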 Particulars: primary human endothelial cells (HUVEC); actives raise or lower the signal. A digest of the protocol: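 HUVEC, 24 h post-dose, ELISA for Eotaxin-3/CCL26. Gain or loss of signal fitted bidirectionally vs DMSO baseline.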
The target in assay [17] is human Peroxisome Proliferator-activated Receptor delta (PPARd), PPARD (gene 5467) (UniProt Q03181). Kind of assay: ATG_PPARd_TRANS: Attagene TRANS-FACTORIAL HepG2 Assay for human Peroxisome Proliferator-activated Receptor delta (PPARd) (AID 2283002; active means hit-call score of the fitted dose curve at least 0.9, where 1 is the maximum). An outline of the steps: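 Read-out is induced reporter mRNA, quantified by RT-PCR with fluorescent labelling and capillary electrophoresis after 24 h dosing. Cells are HepG2 transiently carrying multiple GAL4-UAS reporter units driven by exogenous NR-GAL4 chimeras; DMSO serves as baseline.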
human Peroxisome Proliferator-activated Receptor delta (PPARd), PPARD (gene 5467), sequence (Q03181 whole entry, looked up, the tested form may be a part): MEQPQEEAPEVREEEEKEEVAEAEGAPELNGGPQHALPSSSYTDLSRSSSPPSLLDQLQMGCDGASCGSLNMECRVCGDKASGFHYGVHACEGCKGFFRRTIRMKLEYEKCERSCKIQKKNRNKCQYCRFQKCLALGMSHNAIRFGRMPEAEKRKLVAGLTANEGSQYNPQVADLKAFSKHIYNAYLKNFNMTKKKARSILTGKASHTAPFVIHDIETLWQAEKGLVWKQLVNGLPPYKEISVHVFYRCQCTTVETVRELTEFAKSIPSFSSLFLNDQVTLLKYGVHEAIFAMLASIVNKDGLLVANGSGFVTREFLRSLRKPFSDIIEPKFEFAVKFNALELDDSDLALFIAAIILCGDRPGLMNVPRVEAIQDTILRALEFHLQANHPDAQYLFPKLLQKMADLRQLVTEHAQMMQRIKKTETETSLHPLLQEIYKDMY

Read-out in assay [18]: Intercellular Adhesion Molecule 1 (ICAM1), ICAM1 (gene 3383)
Kind of assay: BSK_3C_ICAM1: BioMAP Diversity Plus: 3C Assay for Intercellular Adhesion Molecule 1 (ICAM1) Biomarker Activity (AID 2283003). Particulars: primary human endothelial cells (HUVEC); actives raise or lower the signal. An outline of the steps:
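Human vascular endothelial primary cells, 3C conditions, 24 h treatment. ICAM-1 by ELISA.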

Assay [19] can be described thus: BSK_3C_Proliferation: Cell Proliferation Assessment in the BioMAP Diversity Plus: 3C Assay (AID 2283006).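 On AC50: potency may reflect either rise or fall in cell number versus DMSO.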 The conditions noted are these: primary human endothelial cells (HUVEC). A digest of the protocol:
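Proliferation of human vascular endothelial primary cells after 48 h dosing, quantified as SRB-stained protein at 560 nm relative to DMSO.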

The target in assay [20] is Peroxisome proliferator-activated receptor gamma (Homo sapiens) (UniProt P37231). Kind of assay: ATG_PPARg_TRANS: Attagene TRANS-FACTORIAL HepG2 Assay for human Peroxisome Proliferator-activated Receptor-gamma (PPARg) (AID 2283007; active means hit-call score of the fitted dose curve at least 0.9, where 1 is the maximum). A digest of the protocol:
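Read-out: reporter mRNA induction, detected by fluorescence after RT-PCR and capillary electrophoresis. Transiently transfected human HepG2 liver cells carrying a chimeric NR-Gal4 construct were dosed for 24 h; activity was fitted upward relative to DMSO.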

Results filed as inconclusive are left out. The source made the active and inactive calls. How the source made its calls, unless noted: active means hit-call score of the fitted dose curve at least 0.9, where 1 is the maximum; inactive means score below 0.9.

Usually AC50 stands for the midpoint of the concentration-response curve, whichever way the signal moves.

Nuclear respiratory factor 1 (Homo sapiens), sequence (Q16656 whole entry, looked up): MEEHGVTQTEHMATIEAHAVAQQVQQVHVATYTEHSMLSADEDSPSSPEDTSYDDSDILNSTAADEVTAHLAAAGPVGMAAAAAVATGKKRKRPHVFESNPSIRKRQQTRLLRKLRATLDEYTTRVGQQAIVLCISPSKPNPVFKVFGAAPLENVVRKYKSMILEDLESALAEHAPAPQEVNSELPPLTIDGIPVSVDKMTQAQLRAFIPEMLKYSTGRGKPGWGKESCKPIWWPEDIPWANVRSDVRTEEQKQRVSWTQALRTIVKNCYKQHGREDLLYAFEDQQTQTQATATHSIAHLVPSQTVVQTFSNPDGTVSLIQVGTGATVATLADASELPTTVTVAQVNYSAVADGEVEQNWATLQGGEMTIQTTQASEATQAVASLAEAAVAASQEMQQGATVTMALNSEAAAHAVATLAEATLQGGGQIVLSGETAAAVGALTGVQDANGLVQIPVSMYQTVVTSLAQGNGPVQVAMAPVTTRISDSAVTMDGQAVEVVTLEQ
Retinoic acid receptor alpha (Homo sapiens), sequence (P10276 whole entry, looked up, the tested form may be a part): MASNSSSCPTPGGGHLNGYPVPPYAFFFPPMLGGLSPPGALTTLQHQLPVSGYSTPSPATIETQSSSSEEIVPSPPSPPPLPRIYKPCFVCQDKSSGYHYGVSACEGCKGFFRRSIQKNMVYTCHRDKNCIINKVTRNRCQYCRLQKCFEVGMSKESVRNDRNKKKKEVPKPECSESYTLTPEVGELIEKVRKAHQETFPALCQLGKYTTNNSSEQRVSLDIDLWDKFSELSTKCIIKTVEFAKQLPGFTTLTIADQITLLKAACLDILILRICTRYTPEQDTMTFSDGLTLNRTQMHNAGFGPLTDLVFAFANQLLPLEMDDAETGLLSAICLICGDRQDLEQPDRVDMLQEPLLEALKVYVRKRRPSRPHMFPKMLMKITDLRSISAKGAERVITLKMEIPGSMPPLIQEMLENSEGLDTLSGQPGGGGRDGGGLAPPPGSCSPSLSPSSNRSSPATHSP
Nuclear receptor subfamily 1 group I member 2 (Homo sapiens), sequence (O75469 whole entry, looked up, the tested form may be a part): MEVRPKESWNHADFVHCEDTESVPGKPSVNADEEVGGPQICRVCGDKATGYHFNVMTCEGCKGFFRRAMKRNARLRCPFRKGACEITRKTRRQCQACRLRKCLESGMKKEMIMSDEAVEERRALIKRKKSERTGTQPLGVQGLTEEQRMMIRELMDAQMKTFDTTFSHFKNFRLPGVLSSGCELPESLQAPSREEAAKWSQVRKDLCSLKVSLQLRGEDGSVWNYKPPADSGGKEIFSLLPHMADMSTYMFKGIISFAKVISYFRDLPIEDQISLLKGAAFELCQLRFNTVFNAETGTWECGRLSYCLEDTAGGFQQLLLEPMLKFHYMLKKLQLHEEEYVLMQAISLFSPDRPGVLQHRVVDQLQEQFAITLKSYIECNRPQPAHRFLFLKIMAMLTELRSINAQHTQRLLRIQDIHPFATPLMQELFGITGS
Peroxisome proliferator-activated receptor gamma (Homo sapiens), sequence (P37231 whole entry, looked up, the tested form may be a part): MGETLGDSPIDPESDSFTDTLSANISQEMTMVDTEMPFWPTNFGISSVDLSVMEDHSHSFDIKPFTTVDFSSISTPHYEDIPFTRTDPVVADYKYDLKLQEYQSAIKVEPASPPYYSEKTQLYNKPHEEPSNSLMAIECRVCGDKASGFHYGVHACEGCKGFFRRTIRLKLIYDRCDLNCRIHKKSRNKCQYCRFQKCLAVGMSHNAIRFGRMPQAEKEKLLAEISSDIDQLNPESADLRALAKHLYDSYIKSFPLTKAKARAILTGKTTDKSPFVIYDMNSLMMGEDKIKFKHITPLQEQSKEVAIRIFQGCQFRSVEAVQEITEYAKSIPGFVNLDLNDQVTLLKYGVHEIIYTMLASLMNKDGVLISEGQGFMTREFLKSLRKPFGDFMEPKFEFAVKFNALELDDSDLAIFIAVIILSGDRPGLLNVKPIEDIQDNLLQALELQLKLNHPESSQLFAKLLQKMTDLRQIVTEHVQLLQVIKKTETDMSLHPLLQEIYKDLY
human Retinoic Acid Receptor beta (RARb), RARB (gene 5915), sequence (P10826 whole entry, looked up, the tested form may be a part): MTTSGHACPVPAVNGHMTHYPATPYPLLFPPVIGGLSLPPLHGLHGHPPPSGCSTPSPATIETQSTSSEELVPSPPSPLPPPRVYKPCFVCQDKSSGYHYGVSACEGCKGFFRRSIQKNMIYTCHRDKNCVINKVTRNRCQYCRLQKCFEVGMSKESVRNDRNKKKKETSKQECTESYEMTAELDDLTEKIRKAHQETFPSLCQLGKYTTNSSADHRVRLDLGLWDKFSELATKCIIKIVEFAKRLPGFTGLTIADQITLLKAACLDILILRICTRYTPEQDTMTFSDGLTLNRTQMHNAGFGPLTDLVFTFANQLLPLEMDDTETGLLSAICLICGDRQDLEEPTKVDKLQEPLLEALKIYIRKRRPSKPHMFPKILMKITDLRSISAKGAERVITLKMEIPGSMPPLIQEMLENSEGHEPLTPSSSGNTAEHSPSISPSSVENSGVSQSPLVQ
Transcriptional activator Myb (Homo sapiens), sequence (P10242 whole entry, looked up): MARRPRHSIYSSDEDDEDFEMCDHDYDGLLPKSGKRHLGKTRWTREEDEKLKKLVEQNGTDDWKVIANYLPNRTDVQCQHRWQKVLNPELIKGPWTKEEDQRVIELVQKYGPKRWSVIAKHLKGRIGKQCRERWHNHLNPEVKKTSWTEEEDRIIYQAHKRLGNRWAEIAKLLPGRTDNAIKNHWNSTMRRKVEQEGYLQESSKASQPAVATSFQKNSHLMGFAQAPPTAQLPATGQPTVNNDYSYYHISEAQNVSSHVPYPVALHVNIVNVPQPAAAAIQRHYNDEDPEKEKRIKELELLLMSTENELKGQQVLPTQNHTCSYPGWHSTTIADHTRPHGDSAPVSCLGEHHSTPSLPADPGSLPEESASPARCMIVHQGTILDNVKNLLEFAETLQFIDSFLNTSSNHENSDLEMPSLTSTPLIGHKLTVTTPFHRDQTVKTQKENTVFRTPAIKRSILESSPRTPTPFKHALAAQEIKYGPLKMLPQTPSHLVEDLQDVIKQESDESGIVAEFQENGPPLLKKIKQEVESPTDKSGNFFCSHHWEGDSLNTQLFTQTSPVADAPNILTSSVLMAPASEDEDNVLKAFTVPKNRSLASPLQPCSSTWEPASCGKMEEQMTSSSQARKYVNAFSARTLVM

For the compound `Cn1[nH]nnc1=S`, the compound was classed as inactive in assay [1], in assay [2], in [3], in assay [4], in assay [5] and in assay [6]. The call in [7], in assay [8], in assay [9], in assay [10] and in assay [11] was inactive.
Take `[N-]=[N+]=[N-]`: the result in assay [1], in assay [3], in assay [5], in assay [6], in assay [7] and in [12] was inactive. For the same compound, the result in assay [13], in [14], in assay [15], in [16], in assay [8] and in assay [17] was inactive. Besides, the outcome in assay [18] and in [19] was inactive. Also, in assay [4], the AC50 is 100 µM (active).
For `CCOP(=O)(O)C(N)=O`, the compound was called inactive in [1], in assay [2], in assay [3], in assay [4], in assay [6] and in [7]. In addition, the outcome in [10], in assay [20] and in assay [11] was inactive.
On to `CC(C)Nc1ccc(Nc2ccccc2)cc1`, for which the outcome in assay [1], in [2], in assay [3], in assay [4], in assay [7] and in assay [8] was inactive. Besides, the compound was called inactive in assay [9] and in assay [10]. Moreover, the AC50 in assay [6] was 8.92 µM (active); in assay [13], 8.11 µM (active); in assay [14], 13.2 µM (active); in [15] it was 8.53 µM (active); in assay [16], 8.74 µM (active); in assay [18] it was 17.4 µM (active). Further, the AC50 in assay [19] was 1.82 µM (active); in assay [20] it was 23.9 µM (active); in [11] it was 2.71 µM (active).
As for `O=[N+]([O-])c1ccc(Cl)c(Cl)c1`, the call in assay [1], in assay [2], in assay [3], in assay [4], in assay [5] and in assay [7] was inactive. For the same compound, the result in [13], in [14], in assay [15], in [16], in assay [18] and in [19] was inactive. In addition, the values for the AC50 in assay [6] and in assay [20] were 100 µM (active) and 16 µM (active), respectively.
As to `CCCN(CCC)c1c([N+](=O)[O-])cc(C(C)C)cc1[N+](=O)[O-]`, the compound was called inactive in [1], in assay [2], in [3], in assay [4], in [7] and in assay [12]. The outcome in assay [13], in assay [8], in [17], in assay [18], in assay [9] and in assay [10] was inactive. In addition, in [20], the compound was classed as inactive. The AC50 is 38.4 µM (active) in assay [6]; 33.7 µM (active) in assay [14]; 25.8 µM (active) in assay [15]; 32.1 µM (active) in assay [16]; 20 µM (active) in [19]; 1.49 µM (active) in assay [11].

For the origin of these results see PubChem BioAssay (EPA / NIEHS).
